Records with an inconclusive call do not appear. The source made the active and inactive calls.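 Rule for the calls, unless noted: active = normalized viability below 100% at a tested concentration; inactive = the rest.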
Experiments:
[1] = growth inhibition of DIPG glioma cells, dose response, cell-based, SU-DIPG-XVII, MIPE5.0, CellTiter-Glo, qHTS (AID 1347060; cut-off not given, nearly all actives have AC50 up to about 26 µM;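 note: cells exposed to compound for 48 hours before viability readout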); conditions: SU-DIPG-XVII viability, CellTiter-Glo ATP luminescence
[2] = growth inhibition of DIPG glioma cells, dose response, cell-based, SU-DIPG-XIII, MIPE5.0, CellTiter-Glo, qHTS (AID 1347064; cut-off not given, nearly all actives have AC50 up to about 23 µM;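 note: cells exposed to compound for 48 hours before the viability read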); conditions: SU-DIPG-XIII viability, CellTiter-Glo ATP luminescence
[3] = viability loss in pontine glioma line – cell-based, SU-DIPG-XXV, MIPE5.0, CellTiter-Glo, qHTS, dose response (AID 1347065; cut-off not given, nearly all actives have AC50 up to about 26 µM;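 note: cells exposed to compound for 48 hours before ATP readout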); conditions: CellTiter-Glo ATP luminescence
[4] = JHH-DIPG-1 glioma cell viability, MIPE5.0 library, CellTiter-Glo luminescence, qHTS (AID 1347067; cut-off not given, nearly all actives have AC50 up to about 26 µM;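 note: cells exposed to compound for 48 hours before readout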); conditions: JHH-DIPG-1 glioma viability, CellTiter-Glo ATP luminescence
[5] = SU-DIPG-XXV glioma cell viability, MIPE5.0 library, qHTS (AID 1347068; cut-off not given, nearly all actives have IC50 up to about 30 µM;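 note: cells exposed to compound for 48 hours before viability readout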)
[6] = ovarian cancer cell viability with rucaparib, profiling panel, oncology-focused library, rucaparib conditional (AID 1508598); conditions: patient-derived ovarian cancer cells, CellTiter-Glo viability, 144 h, hits give low values

C#CC[C@H](c1nc2cc(Cl)ccc2c(=O)n1Nc1ccccc1)N(CCCN)C(=O)c1cccc(Cl)c1F
inactive: viability ([6]; at 0.000305 µM, OCI-C5x cells, with rucaparib 10 µM, 100% = cells with rucaparib alone) 125% | viability ([6]; at 0.000305 µM, OCI-C5x cells, without rucaparib) 105% | viability ([6]; at 0.000305 µM, OCI-P5x cells, with rucaparib 20 µM, 100% = cells with rucaparib alone) 109% | viability ([6]; at 0.00122 µM, OCI-C5x cells, with rucaparib 10 µM, 100% = cells with rucaparib alone) 130% | viability ([6]; at 0.00122 µM, OCI-C5x cells, without rucaparib) 102% | viability ([6]; at 0.00122 µM, OCI-P5x cells, with rucaparib 20 µM, 100% = cells with rucaparib alone) 109% | viability ([6]; at 0.00488 µM, OCI-C5x cells, with rucaparib 10 µM, 100% = cells with rucaparib alone) 115% | viability ([6]; at 0.00488 µM, OCI-C5x cells, without rucaparib) 109% | viability ([6]; at 0.00488 µM, OCI-P5x cells, with rucaparib 20 µM, 100% = cells with rucaparib alone) 107% | viability ([6]; at 0.0195 µM, OCI-C5x cells, with rucaparib 10 µM, 100% = cells with rucaparib alone) 125% | viability ([6]; at 0.0195 µM, OCI-C5x cells, without rucaparib) 112%
active: AC50 [1] 417 nM | AC50 [2] 4680 nM | AC50 [3] 372 nM | AC50 [4] 742 nM | IC50 [5] 417 nM | viability ([6]; at 0.000305 µM, OCI-P5x cells, without rucaparib) 94.3% | viability ([6]; at 0.00122 µM, OCI-P5x cells, without rucaparib) 97.9% | viability ([6]; at 0.00488 µM, OCI-P5x cells, without rucaparib) 92.1% | viability ([6]; at 0.0195 µM, OCI-P5x cells, with rucaparib 20 µM, 100% = cells with rucaparib alone) 96.2% | viability ([6]; at 0.0195 µM, OCI-P5x cells, without rucaparib) 90.6% | viability ([6]; at 0.0781 µM, OCI-C5x cells, with rucaparib 10 µM, 100% = cells with rucaparib alone) 67.5% | viability ([6]; at 0.0781 µM, OCI-C5x cells, without rucaparib) 57.4% | viability ([6]; at 0.0781 µM, OCI-P5x cells, with rucaparib 20 µM, 100% = cells with rucaparib alone) 91.9% | viability ([6]; at 0.0781 µM, OCI-P5x cells, without rucaparib) 49.8% | viability ([6]; at 0.313 µM, OCI-C5x cells, with rucaparib 10 µM, 100% = cells with rucaparib alone) 57% | viability ([6]; at 0.313 µM, OCI-C5x cells, without rucaparib) 55% | viability ([6]; at 0.313 µM, OCI-P5x cells, with rucaparib 20 µM, 100% = cells with rucaparib alone) 59.6% | viability ([6]; at 0.313 µM, OCI-P5x cells, without rucaparib) 17.5% | viability ([6]; at 1.25 µM, OCI-C5x cells, with rucaparib 10 µM, 100% = cells with rucaparib alone) 56.2% | viability ([6]; at 1.25 µM, OCI-C5x cells, without rucaparib) 46.9% | viability ([6]; at 1.25 µM, OCI-P5x cells, with rucaparib 20 µM, 100% = cells with rucaparib alone) 54.9% | viability ([6]; at 1.25 µM, OCI-P5x cells, without rucaparib) 15.7% | viability ([6]; at 5 µM, OCI-C5x cells, with rucaparib 10 µM, 100% = cells with rucaparib alone) 1.31% | viability ([6]; at 5 µM, OCI-C5x cells, without rucaparib) 3.55% | viability ([6]; at 5 µM, OCI-P5x cells, with rucaparib 20 µM, 100% = cells with rucaparib alone) 0.597% | viability ([6]; at 5 µM, OCI-P5x cells, without rucaparib) 1.54%
